Screening data from PubChem BioAssay.
An excerpt weighted towards active compounds, which were near 12% of everything screened.
JMJD2A Tudor inh: qHTS Assay for Inhibitors of JMJD2A-Tudor Domain | Lysine-specific demethylase 4A (Homo sapiens), O75164 | AlphaScreen JMJD2A-Tudor / H3K4me3 peptide binding | Potency, µM (top dose mostly 114 µM), inactives show at the highest dose activity change, negative = inhibition, most hits filed as inhibitors | actives 4.4% (n = 390,000) | AID 504339, 2011; also: potency is read from the fitted curve at half-maximal effect; % is scaled to controls: 0 for no effect and ±100 for the full control effect; nearly all actives have a fitted effect of over 50% in size
HP1b chromo inh: HTS for Inhibitors of HP1-beta Chromodomain Interactions with Methylated Histone Tails; AID 540317, 2011; Potency, µM (highest dose often 114 µM), without a hit: top-dose activity change, negative = inhibition, hits mostly inhibitors; actives 0.56% (n = 390,000); AlphaScreen HP1-beta / biotin-H3K9me3 peptide binding; also: potency is read from the fitted curve at half-maximal effect; nearly all actives have a fitted effect of over 70% in size
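Compound inhibition of the preformed complex between 50 nM HP1-beta and 50 nM biotinylated H3K9me3 peptide was read by AlphaScreen. Buffer was PBS pH 7.4 with 0.01% Tween-20. Incubations ran 30 min at room temperature, with 10 ug/mL donor/acceptor beads.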
G9a inh: qHTS Assay for Inhibitors of Histone Lysine Methyltransferase G9a | Potency, µM (doses to about 102 µM), for the others: top-dose activity, negative = inhibition, most hits filed as inhibitors | G9a H3K9 monomethylation, AlphaScreen, 2 h | actives 8.8% (n = 350,000) | AID 504332, 2011 | Histone-lysine N-methyltransferase EHMT2 (Homo sapiens), Q96KQ7; also: potency is read from the fitted curve at half-maximal effect; % is scaled to controls: 0 for no effect and ±100 for the full control effect; nearly all actives have a fitted effect of over 75% in size
Target sequence (Q96KQ7 913-1193 limits assumed): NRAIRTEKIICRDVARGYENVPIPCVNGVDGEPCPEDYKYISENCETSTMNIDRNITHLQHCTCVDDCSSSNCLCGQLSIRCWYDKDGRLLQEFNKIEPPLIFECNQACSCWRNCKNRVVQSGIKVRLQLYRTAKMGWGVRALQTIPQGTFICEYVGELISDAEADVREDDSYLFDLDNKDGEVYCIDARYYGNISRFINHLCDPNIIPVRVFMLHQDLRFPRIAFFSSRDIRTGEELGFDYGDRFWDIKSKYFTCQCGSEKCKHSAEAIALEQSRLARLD
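G9a (20 nM) preincubated 15 min RT with compounds, then 500 nM biotinylated H3K9 peptide and 20 uM SAM added; 2 h RT reaction. Monomethyl-H3K9 product detected by AlphaScreen with anti-H3K9me1 antibody, streptavidin donor and anti-rabbit IgG acceptor beads.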
BAZ2B block: qHTS Assay for Inhibitors of BAZ2B. Bromodomain adjacent to zinc finger domain protein 2B (Homo sapiens), Q9UIF8. AlphaScreen BAZ2B-H3K14Ac peptide displacement. Potency, µM (top dose mostly 114 µM), for the others: at the top dose activity change, negative = inhibition, actives largely listed as inhibitors. actives 4.4% (n = 360,000). AID 504333, 2011; also: potency is read from the fitted curve at half-maximal effect; % is scaled to controls: 0 for no effect and ±100 for the full control effect; nearly all actives have a fitted effect of over 60% in size
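AlphaScreen displacement of biotin-H3(5-23)K14Ac peptide (50 nM final) from BAZ2B (50 nM final) in PBS pH 7.4, 0.01% Tween-20; complex preformed 30 min RT, then compounds (top 110 uM) 30 min RT, beads 20 min dark.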
PLK1 PBD block: qHTS for Inhibitors of PLK1-PDB (polo-like kinase 1 - polo-box domain): Primary Screen; Potency, µM, inactives show max response, negative = inhibition, hits mostly inhibitors; Serine/threonine-protein kinase PLK1 (Homo sapiens), P53350; Plk1 PBD binding of FITC phosphopeptide, fluorescence polarization; AID 720504, 2013; actives 2.8% (n = 360,000); also: potency is read from the fitted curve at half-maximal effect; series mostly up to about 57 µM; % is scaled to controls: 0 for no effect and ±100 for the full control effect; nearly all actives have a fitted effect of over 65% in size
PI5P4Ka inh: qHTS for Inhibitors of phosphatidylinositol 5-phosphate 4-kinase (PI5P4K); PI5P4Kalpha enzyme, ADP-Glo luminescence, 60 min; stronger effect = lower value; actives 1.2% (n = 330,000); AID 652105, 2013; Phosphatidylinositol 5-phosphate 4-kinase type-2 alpha (Homo sapiens), P48426; max response, %; active = max response of -50% or lower; inconclusive = between -30% and -50%; inactive = -30% or higher; also: value at the top dose of about 77 µM; % is scaled to controls: 0 for no effect and ±100 for the full control effect
Target sequence (P48426 whole entry, looked up): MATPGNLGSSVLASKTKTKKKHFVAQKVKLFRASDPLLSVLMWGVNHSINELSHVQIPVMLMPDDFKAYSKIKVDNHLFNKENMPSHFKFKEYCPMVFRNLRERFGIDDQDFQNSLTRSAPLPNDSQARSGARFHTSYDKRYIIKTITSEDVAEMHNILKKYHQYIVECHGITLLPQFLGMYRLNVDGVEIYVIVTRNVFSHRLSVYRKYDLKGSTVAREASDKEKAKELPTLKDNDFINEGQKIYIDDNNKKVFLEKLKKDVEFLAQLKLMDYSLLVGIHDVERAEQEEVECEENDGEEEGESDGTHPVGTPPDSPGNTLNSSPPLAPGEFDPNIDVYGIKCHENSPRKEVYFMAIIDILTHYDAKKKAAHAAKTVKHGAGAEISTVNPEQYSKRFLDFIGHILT
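ADP-Glo luminescence end-point after a 60 min room-temperature kinase reaction. PI5P4Kalpha and substrate in HEPES pH 7.4 buffer with EGTA, 0.1% CHAPS and 5% DMSO; ATP at 5 microM final.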
The depositor's hits bear a star; ? = inconclusive; nt = not tested or not shown; ! = a repeat was not active; [ ] = remark or other dose. Unless noted, calls follow the shape of the dose curve; as a rule, active = well fitted curve in the direction sought with a large enough effect; inconclusive = small, poorly fitted or top-dose-only effect, or another doubt; inactive = no such curve, though single readings can be large; an effect the other way counts as inactive or inconclusive.

SMILES	JMJD2A Tudor inh	HP1b chromo inh	G9a inh	BAZ2B block	PLK1 PBD block	PI5P4Ka inh
O=C(NCN1CCc2ccccc2C1)c1cnccn1	6.3µM*	10%	22%[59 µM]	15%	-24%	nt
COc1cccc(N(C)C(=S)Oc2ccc3c(c2)CCCC3)n1	nt	nt	169%[59 µM]	nt	nt	nt
CCOC(=O)c1[nH]c(C)c(CCC(=O)NCc2ccc(N(C)C)cc2)c1C	?	29%[57 µM]	?	-21%	nt	nt
Cc1cc(C)cc(OCC(=O)OCC(=O)c2cc(C)n(C3CC3)c2C)c1	-16%	1%	nt	-14%	3%	9
CCCCn1c(=O)[nH]c(=O)c2c1nc(-c1ccccc1OC(F)F)n2C	6%	8%	-3%	2%	4%	2
CC(=O)c1cccc(NC(=O)/C(=C\c2cccnc2)NC(=O)c2ccccc2)c1	8%	24%	14%	-2%	-1%	-7
Cc1cccc(-c2nc(CNC(=O)c3ccco3)cs2)c1	-9%	37%	50µM*	-14%	-15%	8
Cc1cc(NC(=O)CSc2nc(N)c(NC(=O)c3ccco3)c(=O)[nH]2)no1	?	-1%	nt	-12%	30µM*	-4
CN(C)Cc1cc(C(C)(C)C)c(O)c(C(C)(C)C)c1	-18%[11.4 µM]	-11%	50µM*	-9%	11µM*	-11
COC(=O)CC1Oc2ccccc2N(Cc2ccc(C)cc2)C1=O (stereo not drawn)	-25%[11.4 µM]	18%	-8%[59 µM]	4%	27µM*	-10
CCC(=O)Nc1nnc(-c2ccc(OC)cc2)o1	-2%	58%	17%	?	-3%	1
Cc1cccc(C(C)(C)C)c1OCCN1CCCC1	4.5µM*	?	25µM*	-9%	-11%	16
CN(C)S(=O)(=O)c1ccc(NC(=O)CN2C(=O)NC3(CCCC3)C2=O)cc1	3%	9%	-2%	0%	-4%	-14
CC(=O)Nc1ccc(NC(=O)c2c(-c3ccccc3Cl)noc2C)cc1	-11%	26%	15%	5%	-1%	1
CN1CCN(c2nc3ccccc3nc2NS(=O)(=O)c2ccc(Br)cc2)CC1	-16%	15%	nt	nt	-18%	5
CCOC(=O)C1=C(C)NC(=S)NC1c1ccco1 (stereo not drawn)	?	12%	50µM*	-14%	?	?
CCC(CC)COC(=O)C1=C(C)NC(=O)NC1c1ccc(N(C)C)cc1 (stereo not drawn)	?	-10%	16µM*	?	-8%	0
O=C(COC(=O)CCC(=O)c1ccc(F)cc1)Nc1ccc(Cl)cn1	-23%	-15%	nt	nt	-10%	-25
CCn1c(-c2cc(-c3ccccc3)sc2N)n[nH]c1=S	-29%	27%	1.1µM*	-20%	-12%	-10
CCOC(=O)C1(CCOc2ccccc2)CCN(Cc2ccncc2)CC1	-20%	18%[57 µM]	nt	?	-14%	1
Cc1ccc(C(=O)c2cn(CC(=O)NC3CCCCC3)c3nc(C)ccc3c2=O)cc1	-26%	13%	-10%[59 µM]	8%[57.1 µM]	nt	nt
Nc1cc2c(cc1Cl)-c1ccc(Cl)cc1C2	-29%	13%	nt	nt	-7%	3
Cc1cccc(OCCNc2cc(N3CCN(CCO)CC3)ccc2[N+](=O)[O-])c1	?	-28%	45µM*	?	0%	15
O=C(NC1CCN(C(=O)NCc2ccccc2)CC1)c1cccc(F)c1	-17%	14%	19%[59 µM]	-1%	4%	3
COc1cc2[nH]c(=O)[nH]c(=O)c2cc1OC	nt	nt	-4%[5.15 µM]	nt	nt	nt
SMILES	JMJD2A Tudor inh	HP1b chromo inh	G9a inh	BAZ2B block	PLK1 PBD block	PI5P4Ka inh
COc1cccc(-c2cc(=O)c3cc(NC(=O)c4ccccc4)ccc3[nH]2)c1	-24%	18%	10%	0%	-6%	-3
O=C(CC1(O)C(=O)N(C/C=C/c2ccccc2)c2ccccc21)c1ccccn1 (stereo not drawn)	?	-19%	50µM*	-32%	-12%	nt
COc1ccccc1-c1nnc2n1N=C(c1ccc(O)c(O)c1)CS2	?	-2%	?	50µM*	-10%	?
Cc1cc(C)c(S(=O)(=O)/N=C2\C=C(Nc3ccc(C(=O)O)cc3)C(=O)c3ccccc32)c(C)c1	32µM*	?	10µM*	8.9µM*	?	-79*
Cc1cccc(-n2c(=S)[nH]c3c(oc4ccccc43)c2=O)c1	-1%	26%	13µM*	-6%	-15%	0
CCOC(=O)c1cccc(NC(=O)CSc2cc(=O)n(C)c3ccccc23)c1	-18%	3%	1%[59 µM]	nt	nt	nt
NCCCCCNC(=O)c1[nH]cnc1C(=O)N[C@@H](Cc1ccccc1)C(=O)OCc1ccccc1	?	8%	nt	nt	-2%	-2
C/C(=N\NC(=S)NCCc1ccccc1)c1cccc(Br)c1	-22%	-14%	-37%	40µM*	2%	25
CCCC(=O)Nc1sc2c(c1C#N)CCCC2	-7%	24%	21%[59 µM]	8%	-17%	1
COc1ccc(N2CCN(C(=O)c3ccc(S(=O)(=O)N4CCCCCC4)cc3)CC2)cc1	?	-23%	?	13%	-2%	3
O=C(C1=C[C@@H]2[C@H]3C(=O)N(c4ccccc4Cl)C(=O)[C@H]3[C@@H](C(=O)c3ccc(Cl)cc3)N2C=C1)c1ccccc1	nt	nt	8.9µM*	-39%	nt	nt
Cc1ccc(NC(=O)COC(=O)/C=C/c2cccs2)cc1	15%[57.1 µM]	38%	4%[59 µM]	-4%	-7%	-3
N=C1C(c2nc(-c3cccc([N+](=O)[O-])c3)cs2)=C(O)CN1NC(=O)c1ccco1	-27%	0%	16%	nt	-30%	-55*
COc1ccc(/C=N/NC(=O)c2ccc(C)cc2)cc1CN1CCN(c2ccc(F)cc2)CC1	?	-6%	-10%[2.33 µM]	-38%	-14%	-6
Cc1ccccc1C(=O)NC(=S)NCc1ccccc1	14%	76%	13%[0.501 µM]	-5%	-6%	6
COc1ccc(Cc2nc3ccccc3n2CC(=O)N/N=C/c2ccc(C)cc2O)cc1OC	?	19%	?	56µM*	-11%	-11
Cc1cccc(C)c1NC(=O)CSc1n[nH]c(=O)n1C1CC1	-12%	30%	nt	nt	-1%	2
CC1=NN(c2nc(C)cc(C)n2)C(=O)C1CCC(C)C (stereo not drawn)	?	38%	44%	-11%	-3%	nt
CN1C(=O)/C(=C/c2cn(CC(=O)N3CCCCC3)c3ccccc23)c2ccccc21	nt	nt	11µM*	?	nt	nt
CCC(=O)Nc1nnc(SCC(=O)N2c3ccccc3CC2C)s1 (stereo not drawn)	-13%[57.1 µM]	35%	7%[59 µM]	-4%	-5%	-10
